Measurements taken from PubChem BioAssay (NCATS).
Inconclusive results are not listed. Activity calls are given as the source filed them. Calls come from the whole dose curve; as a rule, active = well fitted activation curve with a large enough effect; inconclusive = small, poorly fitted or top-dose-only effect; inactive = flat fitted curve, though single readings scatter.

Assay: Cellular Toxicity (caspase-3) Hek293 (AID 664);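 note: cells exposed to compound for 16 h at 37 °C before readout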
Conditions: HEK293 caspase-3 activation, DMSO = 0%, 100 µM tamoxifen = 100%; series mostly up to 92.2 µM; caspase-3 activation: at the top concentration
Procedure, shortened: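 HEK293 cells were exposed to compounds in complete medium for 16 hr at 37 °C, then caspase-3/7 activity was read by Caspase-Glo 3/7 luminescence after 20 min at room temperature. Data normalized to DMSO and 100 uM tamoxifen; AC50 from Hill fits.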

SMILES | caspase-3 activation | outcome
CC(C)CCON=O | 1.62% (inactive) | 
[O]=[Cd] | -0.103% (inactive) | 
COC1=CC(=O)O[C@@H](/C=C/c2ccccc2)C1 | 0.836% (inactive) | 
O=C1C2CC=CCC2C(=O)N1SC(Cl)(Cl)Cl (stereo not drawn) | -7.97% (inactive) | 
CC(C)Nc1ccc(Nc2ccccc2)cc1 | 8.38% (inactive) | 
C[C@]12CCC(=O)C[C@@H]1CC[C@@H]1[C@@H]2CC[C@]2(C)[C@@H](O)CC[C@@H]12 | 9.33% (inactive) | 
ClCC1CO1 (stereo not drawn) | -1.6% (inactive) | 
S=C=S | 0.331% (inactive) | 
CC(C)(C)c1cc(O)ccc1O |  | inactive
O=C1CCO1 | 0.904% (inactive) | 
ClC=C(Cl)Cl | -0.326% (inactive) | 
O=C/C=C/c1ccccc1 |  | inactive
C=CCN=C=S | 1.19% (inactive) | 
[O]=[Cr](=[O])([OH])[O][Cr](=[O])(=[O])[OH] |  | inactive
O=[N+]([O-])c1ccc(F)c([N+](=O)[O-])c1 | -9.69% (inactive) | 
CCCCCl | 2.04% (inactive) | 
O=Cc1ccco1 | -0.123% (inactive) | 
O=CC=O | -0.0198% (inactive) | 
CCOC(=O)c1ccccc1C(=O)OCC |  | inactive
O=[N+]([O-])c1ccccc1 | -2.1% (inactive) | 
O=C(O)C(Cl)(Cl)Cl |  | inactive
[Cl-].[Cl-].[Hg+2] | -8.29% (inactive) | 
O=C1C=CC(=O)C=C1 | -5.88% (inactive) | 
COc1ccc2c(c1OC)C(=O)OC2C1c2cc3c(cc2CCN1C)OCO3 (stereo not drawn) | -1.62% (inactive) | 
ClC(Cl)(Cl)Cl |  | inactive
Clc1ccccc1Cl | 1.37% (inactive) | 
C[C@H]1CCC[C@H](O)CCCCCc2cc(O)cc(O)c2C(=O)O1 | 6.95% (inactive) | 
C[C@H]1CC[C@@H]2[C@@H](C)[C@H]3[C@H](C[C@H]4[C@@H]5CC=C6CC(O[C@@H]7O[C@H](CO)[C@H](O)[C@H](O[C@@H]8O[C@H](CO)[C@@H](O)[C@H](O)[C@H]8O)[C@H]7O[C@H]7O[C@@H](C)[C@H](O)[C@@H](O)[C@H]7O)CC[C@]6(C)[C@H]5CC[C@]34C)N2C1 (stereo partly drawn) | -3.09% (inactive) | 
